What was measured:
[1] = system: Vero E6 infected with SARS-CoV-2; assay: morphology score (similarity to uninfected cells); higher = more like uninfected cells; settings: 24 h
[2] = system: Vero E6 infected with SARS-CoV-2; assay: SARS-CoV-2 infection rate relative to infected DMSO; higher = more infection, active = 60 or less; settings: 24 h

SMILES	morphology score [1]	SARS-CoV-2 infection rate [2]
OC(CCN1CCCCC1)(c1ccccc1)C1CC2C=CC1C2 (stereo not given) [biperiden] (10 µM)	0.48	75.5% (inactive)
O=C1CCC[C@@H]2[C@H]3CCCN4CCC[C@@H](CN12)[C@@H]34 [matrine] (10 µM)	0.0694	112% (inactive)
OC[C@H]1O[C@@H](c2ccc(Cl)c(Cc3ccc(O[C@H]4CCOC4)cc3)c2)[C@H](O)[C@@H](O)[C@@H]1O [empagliflozin] (10 µM)	-0.159	106% (inactive)
CCOC(=O)[C@H](CCc1ccccc1)N[C@H]1CS[C@H](c2cccs2)CN(CC(=O)O)C1=O [temocapril] (10 µM)	0.0304	114% (inactive)
Cn1c(=O)c2c(ncn2CC(O)CO)n(C)c1=O (stereo not given) [dyphylline] (10 µM)	0.0342	96% (inactive)
Cc1coc2c1C(=O)C(=O)c1c-2ccc2c1CCCC2(C)C [tanshinone-IIA] (10 µM)	0.159	102% (inactive)
C[C@H](N)C(=O)N[C@@H](CCC(N)=O)C(=O)O [dipeptamin] (10 µM)	0.00346	102% (inactive)
COC[C@H](NC(=O)c1cnc(C)s1)C(=O)N[C@@H](COC)C(=O)N[C@@H](Cc1ccccc1)C(=O)[C@@]1(C)CO1 [oprozomib] (0.833333 µM)	-0.312	108% (inactive)
COC1(C2=NCCN2)COc2ccccc2O1 (stereo not given) (10 µM)	0.0681	92.5% (inactive)
COc1c(O)cc2c(c1O)[C@@H]1O[C@H](CO)[C@@H](O)[C@H](O)[C@H]1OC2=O [bergenin] (10 µM)	0.087	96% (inactive)
Cc1[nH]c(/C=C2\C(=O)Nc3ccccc32)c(C)c1CCC(=O)O [orantinib] (10 µM)	0.123	92.5% (inactive)
C/C(O)=C(\C#N)C(=O)Nc1ccc(C(F)(F)F)cc1 [teriflunomide] (10 µM)	0.0341	108% (inactive)
CC[C@H]1OC(=O)[C@H](C)[C@@H](O[C@H]2C[C@@](C)(OC)[C@@H](O)[C@H](C)O2)[C@H](C)[C@@H](O[C@@H]2O[C@H](C)C[C@H](N(C)C)[C@H]2O)[C@](C)(OC)C[C@@H](C)C(=O)[C@H](C)[C@@H](O)[C@]1(C)O [clarithromycin] (10 µM)	-0.0778	109% (inactive)
C[C@H](NC(=O)/C(C#N)=C/c1cccc(Br)n1)c1ccccc1 (0.833333 µM)	-0.0278	118% (inactive)
Cc1cccc(Cc2c[nH]cn2)c1C [detomidine] (10 µM)	-0.193	116% (inactive)
O=C(Nc1cccc(C(F)(F)F)c1)Nc1ccc(Br)cc1-c1nnn[nH]1 (10 µM)	-0.0612	108% (inactive)
COc1ccc(CCCO[C@@H](Cn2ccnc2)c2ccc(OC)cc2)cc1 (0.833333 µM)	0.00702	107% (inactive)
CC(C)CN(C[C@@H](O)[C@H](Cc1ccccc1)NC(=O)O[C@H]1CO[C@H]2OCC[C@H]21)S(=O)(=O)c1ccc(N)cc1 [darunavir] (10 µM)	0.156	107% (inactive)
Cc1cc2c(F)c(Oc3ncnn4cc(OC[C@@H](C)OC(=O)[C@H](C)N)c(C)c34)ccc2[nH]1 [brivanib-alaninate] (10 µM)	0.385	106% (inactive)
NCC1OC(C23CC4CC(CC(C4)C2)C3)Cc2c1ccc(O)c2O (stereo not given) (0.833333 µM)	-0.0685	115% (inactive)
NC(=O)CN1Cc2ccccc2OC1=O [caroxazone] (10 µM)	0.0974	100% (inactive)
CCOc1ccc(-c2ccc(Cn3c(CC(C)(C)C(=O)O)c(SC(C)(C)C)c4cc(OCc5ccc(C)cn5)ccc43)cc2)cn1 (0.833333 µM)	0.228	118% (inactive)
CC(C)C(N)C(=O)O (stereo in doubt) [L-valine] (10 µM)	0.0236	109% (inactive)
CC(O)Cn1cnc2c1c(=O)n(C)c(=O)n2C (stereo not given) [Proxyphylline] (10 µM)	0.074	97% (inactive)
CN(C)c1ccccc1CN1CCCN(Cc2ccccc2N(C)C)C1c1ccncc1 (10 µM)	0.576	42% (active)
Cc1cc(CC(=O)O)n(C)c1C(=O)c1ccc(Cl)cc1 [zomepirac] (10 µM)	0.117	104% (inactive)
CCC[C@H](NC(=O)/C(C#N)=C/c1cccc(Br)n1)c1ccccc1 (0.833333 µM)	0.143	108% (inactive)
NC(=O)NCCN1CCN(c2cccc(C(F)(F)F)c2)CC1 [fluprazine] (10 µM)	0.0715	106% (inactive)
Nc1nc(OCC2CCCCC2)c2nc[nH]c2n1 (10 µM)	0.0911	90.5% (inactive)
O=C(CCBr)N1CCN(C(=O)CCBr)CC1 [pipobroman] (10 µM)	0.23	98.5% (inactive)
